Compounds without any hit were thinned out: in the full panel of roughly 83,000, 20% have a hit.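 Step 1: grow cells in 96-well plates. Step 2: add test compound at a single concentration. Step 3: incubate 48 h. Step 4: record percent growth.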 Unmarked numbers belong to inactive results. Active and inactive are the calls of the source. How the source made its calls: active means growth percent below 10; inactive means the rest.
Legend:
Test in all cases: NCI-60 one-dose screen, 48 h (100 = growth as untreated, 0 = no growth, -100 = all killed)
Details in all cases: 10 µM unless noted
NCI-H23 lung = tested on: NCI-H23 lung
NCI-H226 lung = tested on: NCI-H226 lung
NCI-H322M lung = tested on: NCI-H322M lung
HOP-62 NSCLC = tested on: HOP-62 NSCLC
NCI-H460 lung = tested on: NCI-H460 lung
HOP-92 NSCLC = tested on: HOP-92 NSCLC
NCI-H522 lung = tested on: NCI-H522 lung
A549/ATCC NSCLC = tested on: A549/ATCC NSCLC
786-0 renal = tested on: 786-0 renal
COLO 205 colon = tested on: COLO 205 colon
DU-145 prostate = tested on: DU-145 prostate
MALME-3M melanoma = tested on: MALME-3M melanoma
MDA-MB-231 breast = tested on: MDA-MB-231 breast
SF-268 CNS = tested on: SF-268 CNS
SF-295 CNS = tested on: SF-295 CNS
SF-539 CNS = tested on: SF-539 CNS
UACC-257 melanoma = tested on: UACC-257 melanoma
M14 melanoma = tested on: M14 melanoma
K-562 leukemia = tested on: K-562 leukemia
RXF 393 renal = tested on: RXF 393 renal

SMILES	growth (NCI-H23 lung) [%]	growth (NCI-H226 lung) [%]	growth (NCI-H322M lung)	growth (HOP-62 NSCLC) [%]	growth (NCI-H460 lung)	growth (HOP-92 NSCLC) [%]	growth (NCI-H522 lung)	growth (A549/ATCC NSCLC) [%]	growth (786-0 renal)	growth (COLO 205 colon)	growth (DU-145 prostate)	growth (MALME-3M melanoma)	growth (MDA-MB-231 breast)	growth (SF-268 CNS) [%]	growth (SF-295 CNS) [%]	growth (SF-539 CNS)	growth (UACC-257 melanoma)	growth (M14 melanoma)	growth (K-562 leukemia)	growth (RXF 393 renal)
O=c1[nH]c2c(s1)CCCC2CN1CCCCC1 (stereo unspecified)	96.5	95.1	112%	83.7	106%	104	89.5%	80.4	96.2%	98.4%	109%	107%	133%	98.7	104	105%	92%	90.6%	–	–
COc1cccc(C(Cc2ccccc2)Nc2ccccc2)c1OC (stereo unspecified)	92.1	91.3	101%	92.6	101%	77.5	65.6%	81.4	95.5%	–	109%	98.9%	97.4%	101	99.6	104%	91%	97.2%	90.4%	109%
COc1ccc(-c2nc(N/N=C/c3ccco3)nc(N3CCOCC3)c2C#N)cc1	81	84.8	87.1%	68.1	66.4%	49.2	76.9%	81.9	54.7%	–	93.2%	59.5%	86.1%	80.1	90.1	74.2%	94.8%	85.3%	87.6%	–
COc1c(Cl)cc(Cl)c2ccc(C=C3C(=O)NC(=S)NC3=O)nc12	101	100	113%	93.7	103%	116	92%	–	-90.9% (active)	–	115%	106%	113%	99.8	102	101%	102%	-56.2% (active)	102%	–
C1=C2CNCC3=Cc4ccc5ccccc5c4OC23Oc2c1ccc1ccccc21	52.8	67.7	98%	43.6	33.5%	37.2	0.285% (active)	50.6	–	50.8%	65.3%	60.6%	51.3%	42.7	11.6	50.5%	60.9%	2.63% (active)	18.8%	-3.36% (active)
O=C(Nc1ccc2ncnc(Nc3ccc(Oc4cccc(F)c4)c(Cl)c3)c2c1)c1ccc(CN2CCOCC2)cc1	20.1	52	60.7%	17.9	38.8%	53.9	6.89% (active)	–	42.2%	40.1%	39.6%	38.9%	46.1%	49	27.3	53.2%	53.1%	14.7%	8.98% (active)	–
CCCCCCCCCCN=C(N)N=C(N)N	29.4	47.4	80.9%	50.6	40.6%	21.2	53%	–	26.2%	32%	79.1%	30.4%	38.8%	33.1	42.8	58.5%	48.5%	48.2%	21.3%	–
O=C(CCN1CCCC1)Nc1ccc2c(Nc3ccccc3)c3ccccc3nc2c1	22.1	41.9	7.35% (active)	12.1	-60.7% (active)	14.3	-33.7% (active)	–	10.1%	-37.4% (active)	-28.5% (active)	-85.1% (active)	3.81% (active)	26.1	33.4	-62.5% (active)	-39.5% (active)	-77.4% (active)	0.263% (active)	8.26% (active)

Reference: PubChem BioAssay (NCI)
